Data taken from PubChem BioAssay (EPA / NIEHS).
Inconclusive results are not listed. Activity calls are given as the source filed them. Rule for the calls: active = hit-call score of the fitted dose curve at least 0.9, where 1 is the maximum; inconclusive = response in the unintended direction; inactive = score below 0.9.

Tests used:
[1] = TOX21_p53_BLA_p2_viability: Viability Assessment in the Tox21 HCT-116 p53 Agonism Beta-lactamase Assay, Phase 2 (AID 2283591);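 note: actives lower the ATP signal meaning cytotoxicity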
Procedure, shortened: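 Cytotoxicity readout: CellTiter-Glo ATP luminescence, 30 min at room temperature, after the beta-lactamase read. Cells were HCT116 exposed 16 h at 37C to compounds pin-transferred at 217-fold dilution from DMSO stocks.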

[2] = molecular target: Cellular tumor antigen p53 (Homo sapiens) (UniProt P04637); experiment: TOX21_p53_BLA_p3_ratio: Tox21 HCT-116 p53 Agonism Beta-lactamase Assay, Ratio, Phase 3 (AID 2283596)
Chain of Cellular tumor antigen p53 (Homo sapiens) (P04637 whole entry, looked up): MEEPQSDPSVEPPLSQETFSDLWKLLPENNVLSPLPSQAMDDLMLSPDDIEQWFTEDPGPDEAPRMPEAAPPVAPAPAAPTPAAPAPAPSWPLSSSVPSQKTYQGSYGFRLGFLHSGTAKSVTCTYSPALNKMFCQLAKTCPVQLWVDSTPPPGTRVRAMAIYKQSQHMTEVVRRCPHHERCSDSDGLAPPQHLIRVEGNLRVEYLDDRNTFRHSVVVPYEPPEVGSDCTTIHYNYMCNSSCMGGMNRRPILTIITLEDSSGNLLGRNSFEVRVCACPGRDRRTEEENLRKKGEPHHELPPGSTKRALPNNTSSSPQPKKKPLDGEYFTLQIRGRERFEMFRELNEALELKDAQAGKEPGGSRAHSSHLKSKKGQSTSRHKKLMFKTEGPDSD
Procedure, shortened: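 Cells were seeded at 4000/well, rested 5 h at 37C, then dosed with DMSO compound solutions (217-fold dilution) for 16 h. CCF4-AM substrate was loaded for 2 h at room temperature, and the 460/530 nm emission ratio was fitted for gain of signal versus DMSO.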

[3] = TOX21_p53_BLA_p4_viability: Viability Assessment in the Tox21 HCT-116 p53 Agonism Beta-lactamase Assay, Phase 4 (AID 2283597);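 note: hits lower the luminescence signal meaning cytotoxicity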
Procedure, shortened: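 ATP content by CellTiter-Glo luminescence, 30 min RT, read after the beta-lactamase ratio step. Cells: HCT116, 4000/well, compound added after 5 h, exposure 16 h at 37C. Signal loss = reduced viability.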

[4] = molecular target: Cellular tumor antigen p53 (Homo sapiens) (UniProt P04637); experiment: TOX21_p53_BLA_p5_ratio: Tox21 HCT-116 p53 Agonism Beta-lactamase Assay, Ratio, Phase 5 (AID 2283599)
Procedure, shortened: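 Beta-lactamase reporter ratio (blue 460 nm over green 530 nm, 405 nm excitation) after 2 h CCF4-AM loading, in HCT-116 cells exposed 16 h at 37 C to compounds pinned at 217-fold dilution. Increases relative to DMSO baseline scored.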

[5] = TOX21_p53_BLA_p5_viability: Viability Assessment in the Tox21 HCT-116 p53 Agonism Beta-lactamase Assay, Phase 5 (AID 2283600)
Procedure, shortened: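 ATP luminescence (CellTiter-Glo, 30 min, RT) served as the viability read-out, with loss of signal indicating cytotoxicity. Compounds in DMSO were pinned at a 217-fold dilution onto 4000 cells/well and incubated 16 h, 37C.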

[6] = molecular target: Cellular tumor antigen p53 (Homo sapiens) (UniProt P04637); experiment: TOX21_p53_BLA_p4_ratio: Tox21 HCT-116 p53 Agonism Beta-lactamase Assay, Ratio, Phase 4 (AID 2283601)
Procedure, shortened: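 Signal is the blue/green (460nm/530nm) ratio of cleaved versus uncleaved CCF4-AM substrate, read after 2 h substrate loading. Cells were HCT116 carrying the p53-responsive beta-lactamase reporter, dosed 16 h at 37C, 5% CO2; CellTiter-Glo measured in parallel.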

[7] = TOX21_p53_BLA_p3_viability: Viability Assessment in the Tox21 HCT-116 p53 Agonism Beta-lactamase Assay, Phase 3 (AID 2283593);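 note: cells exposed to compound for 16 h before reading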
Procedure, shortened: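 Cellular ATP was quantified by CellTiter-Glo luminescence, read after 30 min at room temperature. Beforehand, HCT116 cells (4000/well) received compound 5 h post-seeding, 217-fold diluted from DMSO, then incubated 16 h at 37C.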

PGR (gene 5241) = PGR (gene 5241) (UniProt P06401); experiment: TOX21_PR_BLA_Followup_Antagonist_ratio: Tox21 HEK293 Progesterone Receptor (PR) Antagonism Beta-lactamase Follow-Up Assay, Ratio (AID 2283934);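 note: PR-UAS-bla HEK293T cells stimulated with 1 nM R5020 agonist for 16 hr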
Chain of PGR (gene 5241) (P06401 whole entry, looked up): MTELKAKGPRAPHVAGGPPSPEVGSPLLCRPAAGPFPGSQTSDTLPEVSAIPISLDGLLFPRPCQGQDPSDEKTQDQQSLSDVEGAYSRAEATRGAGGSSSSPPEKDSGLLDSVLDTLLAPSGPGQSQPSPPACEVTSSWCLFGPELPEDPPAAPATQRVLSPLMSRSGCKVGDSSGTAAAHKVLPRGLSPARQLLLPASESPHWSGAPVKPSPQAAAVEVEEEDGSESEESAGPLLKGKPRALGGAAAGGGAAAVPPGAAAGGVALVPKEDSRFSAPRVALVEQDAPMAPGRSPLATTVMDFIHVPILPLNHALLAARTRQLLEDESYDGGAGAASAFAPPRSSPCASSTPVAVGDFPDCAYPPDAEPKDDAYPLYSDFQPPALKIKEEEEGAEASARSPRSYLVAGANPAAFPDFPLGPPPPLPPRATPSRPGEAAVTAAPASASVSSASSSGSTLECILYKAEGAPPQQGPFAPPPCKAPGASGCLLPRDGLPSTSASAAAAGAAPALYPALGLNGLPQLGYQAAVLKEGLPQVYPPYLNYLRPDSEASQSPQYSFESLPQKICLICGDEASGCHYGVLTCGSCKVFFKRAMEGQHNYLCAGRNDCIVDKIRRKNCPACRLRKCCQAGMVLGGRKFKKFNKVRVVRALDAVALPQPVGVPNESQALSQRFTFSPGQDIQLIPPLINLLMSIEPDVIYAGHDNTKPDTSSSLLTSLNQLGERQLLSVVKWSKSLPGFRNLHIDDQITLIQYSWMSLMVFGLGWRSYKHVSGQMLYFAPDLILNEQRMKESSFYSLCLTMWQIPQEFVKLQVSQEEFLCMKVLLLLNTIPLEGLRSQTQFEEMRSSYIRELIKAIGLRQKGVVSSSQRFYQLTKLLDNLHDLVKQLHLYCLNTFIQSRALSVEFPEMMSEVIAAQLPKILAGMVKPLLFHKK
Procedure, shortened: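 Measured in PR-UAS-bla HEK293T cells co-treated with compound and 1 nM promegestone for 16 hr; beta-lactamase ratio read after 2 h FRET substrate loading, with parallel CellTiter-Glo cytotoxicity.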

[8] = TOX21_PR_BLA_Followup_Agonist_viability: Viability Assessment in the Tox21 HEK293 Progesterone Receptor (PR) Agonism Beta-lactamase Follow-Up Assay (AID 2283935);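 note: signal loss means lower viability so actives are cytotoxic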
Procedure, shortened: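 Viability is read as CellTiter-Glo luminescence, where loss of signal indicates cytotoxicity. The cells are PR-UAS-bla HEK293T given compounds for 16 hr at 37C and 5% CO2, in the same wells used for the bla readout.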

[9] = TOX21_PR_BLA_Followup_Antagonist_viability: Viability Assessment in the Tox21 HEK293 Progesterone Receptor (PR) Antagonism Beta-lactamase Follow-Up Assay (AID 2283936);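 note: cells exposed to compound with R5020 agonist for 16 h; hits lower the luminescence signal meaning cytotoxicity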
Procedure, shortened: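 PR-UAS-bla HEK293T cells in medium with 2% charcoal-stripped FBS were treated with compounds plus R5020 for 16 hr at 37C. After the beta-lactamase read, CellTiter-Glo was added to the same wells and luminescence read after 30 min at room temperature.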

[10] = TOX21_PR_LUC_Followup_Agonist_viability: Viability Assessment in the Tox21 HEK293 Progesterone Receptor (PR) Agonism Luciferase Follow-Up Assay (AID 2283941);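 note: loss of signal means cytotoxicity so actives lower viability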
Procedure, shortened: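 Seeding: HEK293-PR-A-luc, 3,000 cells/well, 5 h at 37C. Treatment: compound in DMSO, 16 h, 37C. Read: CellTiter-Glo ATP luminescence, signal loss taken as lower viability.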

Measured: AC50

CN(C)CC/C=C1/c2ccccc2COc2ccc(CC(=O)O)cc21
inactive: [1] | [2] | [3] | [4] | [5] | [6]

O=C1c2ccccc2-c2ccccc21
inactive: [1] | [2] | [3] | [4]

C1COC1
inactive: [1] | [2] | [3] | [4] | [5]

CCC(C)[O-].CCC(C)[O-].CCOC(=O)/C=C(/C)[O-].[Al+3]
inactive: [1] | [7] | [5]

O=C(O)c1cccc(/C=C2/C[C@@H]3[C@@H](/C=C/[C@@H](O)C4CCCCC4)[C@H](O)C[C@@H]3O2)c1
inactive: [1] | [7] | [5] | [6]

O=C(CCc1ccc(O)cc1)c1c(O)cc(O)cc1O
inactive: [1] | [7] | [5] | [6]

CCOC(=O)[C@H](CCc1ccccc1)N[C@@H](C)C(=O)N1C(=O)N(C)C[C@H]1C(=O)O
inactive: [1] | [2] | [3] | [4] | [5]

CC(=O)Oc1cc2c(s1)CCN(C(C(=O)C1CC1)c1ccccc1F)C2 (configuration not stated)
inactive: [1] | [7] | [5]

O=C(O)CN(CC(=O)O)CC1=CC2C(=CC1=O)Oc1cc(O)c(CN(CC(=O)O)CC(=O)O)cc1C21OC(=O)c2ccccc21 (configuration not stated)
inactive: [1] | [7] | [5]

COc1cc(N)c(Cl)cc1C(=O)NC1CCN(Cc2ccccc2)CC1
inactive: [1] | [7] | [5]

Nc1cc(Cl)c(NC2=NCCN2)c(Cl)c1
inactive: [1] | [7] | [4] | [6]

O=S(=O)(Oc1ccc(Cl)cc1)c1ccccc1
active: PGR (gene 5241) 59.9 µM
not listed: [2] | [3] | [6]
inactive: all other assays above

C[C@@H]1C[C@H]2[C@@H]3C[C@H](F)C4=CC(=O)C(Cl)=C[C@]4(C)[C@@]3(F)[C@@H](O)C[C@]2(C)[C@@]1(O)C(=O)CO
not listed: [2] | [3] | [6] | [8]
inactive: all other assays above

BrCCCCCBr
inactive: [1] | [2] | [3] | [4] | [5] | [6]

ClC/C=C/CCl
inactive: [1] | [2] | [3] | [4] | [5]

COc1ccc(C(=O)CCC(=O)O)c2ccccc12
inactive: [1] | [7] | [5]

CCCCN1C=CN(C)C1
inactive: [1] | [2] | [3] | [4] | [5]

O.O=C([O-])CC([S-])C(=O)[O-].[Au+].[Na+].[Na+] (configuration not stated)
inactive: [1] | [2] | [3] | [4]
